Screens: PubChem, several laboratories
Rows were chosen to be rich in hits. Some 2.4% of all compounds tested hit in one or more screens of this group.
NOD2-RIPK2 inh: NOD2-RIPK2 binding disruptors in cells, primary screen, fluorescence, CHO cells, BLA complementation; CCF4 ratio; actives 0.38% (n = 360,000); inhibition, % at 4.98 µM; Receptor-interacting serine/threonine-protein kinase 2 (Homo sapiens), O43353; in the data active = inhibition above about 21%;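 also: 0% = vehicle only and 100% = reference blocker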
Target sequence (O43353 whole entry, looked up): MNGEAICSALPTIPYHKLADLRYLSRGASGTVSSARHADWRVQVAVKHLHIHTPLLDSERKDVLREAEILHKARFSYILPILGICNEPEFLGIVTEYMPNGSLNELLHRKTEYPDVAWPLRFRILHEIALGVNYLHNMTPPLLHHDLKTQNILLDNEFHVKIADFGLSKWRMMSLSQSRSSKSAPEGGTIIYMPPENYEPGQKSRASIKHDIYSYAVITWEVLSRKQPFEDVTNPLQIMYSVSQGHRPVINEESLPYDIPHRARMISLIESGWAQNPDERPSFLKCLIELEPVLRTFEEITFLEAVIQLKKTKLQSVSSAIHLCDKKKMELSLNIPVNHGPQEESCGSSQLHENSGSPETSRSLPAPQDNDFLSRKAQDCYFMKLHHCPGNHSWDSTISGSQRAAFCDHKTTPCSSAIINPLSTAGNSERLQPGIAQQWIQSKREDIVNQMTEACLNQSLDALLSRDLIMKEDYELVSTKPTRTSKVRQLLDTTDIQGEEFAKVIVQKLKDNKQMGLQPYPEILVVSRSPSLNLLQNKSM
TLR4 MyD88 comp: inhibitors of TLR4-MyD88 association in cells, primary screen, cell-based, HeLa CL3-4, BLA complementation, FRET ratio; Toll-like receptor 4 (Homo sapiens) + Myeloid differentiation primary response protein …; HeLa CL3-4 TLR4/MyD88 BLA complementation; inhibition, % at 8.4 µM; actives 0.18% (n = 200,000); AID 861, 2007; in the data active = inhibition above about 25%;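 also: 0% = vehicle and 100% = reference inhibitor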
CRFBP-R2 block: antagonists of CRF-BP/CRF-R2 complex, primary screen, cell-based, HEK293, calcium dye fluorescence, uHTS | CRF-induced calcium fluorescence | inhibition, % at 11.8 µM | AID 588475, 2011 | actives 0.59% (n = 350,000);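 active = inhibition of the ligand-induced calcium signal above about 50% at the single tested concentration, limit read from the data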
TLR9-MyD88 inh: inhibitors of TLR9-MyD88 association in cells, primary screen, cell-based, CHO, BLA complementation, fluorescence; Toll-like receptor 9 (Homo sapiens) + Myeloid differentiation primary response protein …; CCF4 FRET ratio; inhibition, % at 4.98 µM; actives 0.21% (n = 340,000); AID 504734, 2011;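 active = inhibition above the mean over all tested compounds plus 3 SD, cut at about 21% in these data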;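 also: 0% = DMSO only wells and 100% = clavulanate BLA inhibitor control wells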
m5-HT2A agonist: mouse Htr2a agonists via beta-arrestin recruitment, primary screen, cell-based, luminescence | 5-hydroxytryptamine receptor 2A (Mus musculus), P35363 | CHO-K1 mHTR2A beta-arrestin complementation; percent of 30 µM serotonin response | activation, % at 7.6 µM | actives 0.66% (n = 360,000) | AID 624169, 2012;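 active = activation above a run cutoff, the mean activation of all tested compounds plus 3 SD, cut at about 14% in these data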;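 also: 0% = plate median of compound wells and 100% = 30 µM serotonin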
ABHD5 PLIN5 PPI: ABHD5-PLIN5 interaction inhibitors, primary screen, cell lysate, split luciferase complementation, luminescence. Split G. princeps luciferase complementation, 4 h. Perilipin-5 (Homo sapiens) + 1-acylglycerol-3-phosphate O-acyltransferase ABHD5 (Homo …. actives 0.78% (n = 360,000). inhibition, % at 4 µM;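 active = inhibition above the mean inhibition across every tested compound plus 3 SD, cut at about 22% in these data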;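 also: 0% = DMSO only wells and the 100% control is not disclosed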
MOR ag counter: OPRM1 agonists via beta-arrestin recruitment, confirmation, counter-screen for mouse HTR2A agonist project, cell-based, luminescence, single concentration; shares compounds with m5-HT2A agonist; activation, % at 9.3 µM; AID 624380, 2012; actives 5.3% (n = 2,300); U2OS OPRM1 beta-arrestin PathHunter; DMSO 0%, DAMGO 9.3 µM 100%;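 active = mean activation above the mean of DMSO-only wells plus 3 SD, cut at about 0.5% in these data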
HTR2A ag conf: mouse HTR2A agonists, beta-arrestin recruitment, confirmation, cell-based, luminescence, CHO-K1 PathHunter, triplicate; shares compounds with m5-HT2A agonist; DMSO 0%, 30 µM serotonin 100%; activation, % at 7.6 µM; actives 19% (n = 2,300);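 active = mean activation across triplicates above the hit threshold derived in the original primary screen, cut at about 15% in these data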
* hit, by the source's call; . = not tested or not shown.

SMILES	NOD2-RIPK2 inh	TLR4 MyD88 comp	CRFBP-R2 block	TLR9-MyD88 inh	m5-HT2A agonist	ABHD5 PLIN5 PPI	MOR ag counter	HTR2A ag conf
COC(=O)Nc1cccn(Cc2c(Cl)cccc2Cl)c1=O	-12	1	32	2	-2	-1	.	.
Cc1ccccc1S(=O)(=O)N1[C@@H](c2ccccc2)C(C(=O)O)=CC[C@H]1c1ccc(Cl)cc1	8	.	8	2	3	-8	.	.
CC(C)NC(=O)C1(C)CN(S(C)(=O)=O)CC(=O)N1C1CC1 (stereo not given)	-7	.	.	.	2	5	.	.
N=C1/C(=C/c2cccn2Cc2ccc(F)cc2)C(=O)N=C2SC=CN12	3	-10	2	-5	-1	2	.	.
COc1ccc(C2=CC(=O)C[C@H](CN3C(=O)c4ccccc4C3=O)N(C(=O)OC(C)(C)C)O2)cc1	1	.	12	3	15*	10	-1	-5
Cc1ccc(S(=O)(=O)N2C[C@H]3C(=O)C[C@@H](c4ccccc4)N(S(=O)(=O)c4ccc(C)cc4)[C@H]3C[C@H]2c2cccc(C)c2)cc1	7	.	.	.	2	-6	.	.
O=C(CC1CS(=O)(=O)CC1CC(=O)Oc1ccccc1F)Oc1ccccc1F (stereo not given)	-11	8	12	-2	16*	-2	0	-2
O=C(NCc1ccco1)c1ccc2sc([C@@H]3O[C@H](CO)[C@H](O)[C@H](O)[C@H]3O)nc2c1	-10	.	.	.	4	-5	.	.
CCc1nc2c(OCc3c(C)noc3C)cccn2c1N(C=O)Cc1ccccc1	-9	.	.	.	1	7	.	.
Cc1cc(C)nc(SCC(=O)c2ccc(F)c(C)c2)n1	-6	.	5	-5	36*	6	-1	-1
C/C=C/c1cccc(-c2nc(C(=O)NC3Cc4ccccc4C3)cc3c2[C@@H](CCO)N(C(C)=O)C3)c1	-19	.	.	.	8	0	.	.
Cc1nc2c(nnn2Cc2c(Cl)cccc2Cl)c(=O)[nH]1	-1	.	6	-9	19*	-1	0	5
CN(C(=O)CSC1=NCCS1)c1ccccc1	-4	-15	24	-5	15*	1	0.9*	0
NS(=O)(=O)c1ccc(CCNC(=O)c2cc(-c3ccccc3)nc3ccccc23)cc1	-9	1	1	6	-5	-1	.	.
Cc1cccc(C)c1N1C(=O)c2ccccc2NC(=O)C1C(=O)NCc1ccco1 (stereo not given)	-2	.	.	.	4	-3	.	.
O=C(C[C@H]1C/C=C\CCC(=O)OC[C@H]2CCCN2C1=O)NCCO	-2	.	-9	-6	20*	7	-1	-3
Cc1csc2c(N3CCN(C(=O)Nc4ccccc4)CC3)ncnc12	8	.	2	-7	21*	-4	0	-1
O=C(O)C1=CCNCC1	-4	.	2	1	18*	-2	-1	2
COc1cccc(C(=O)Nc2nnc(S(=O)(=O)N(C)Cc3ccccc3)s2)c1	11	.	9	-1	22*	-3	0	0
CCN(CC)C(=O)c1cccc(-c2csc(C(O)c3ccc(F)c(F)c3)n2)c1 (stereo not given)	5	.	.	.	-6	-4	.	.
COc1ccc(-c2cc(C(=O)Nc3ccc(NC(C)=O)cc3)[nH]n2)c(C)c1	3	.	.	.	21*	6	-1	-7
